Compound activity (PubChem)
ROC1-CUL1 inh – human ROC1-CUL1 E3 ligase inhibition | P62877+Q13616 | in vitro K48 di-Ub FRET, acceptor:donor ratio, 45 min | inhibition, % at 10 µM | 140,000 tested, 0.6% active; in the data active = inhibition above about 25%
Target sequence (P62877 whole entry, looked up): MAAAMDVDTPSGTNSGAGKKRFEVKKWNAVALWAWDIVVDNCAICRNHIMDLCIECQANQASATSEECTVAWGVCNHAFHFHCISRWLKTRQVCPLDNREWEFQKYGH
Target sequence (Q13616 whole entry, looked up): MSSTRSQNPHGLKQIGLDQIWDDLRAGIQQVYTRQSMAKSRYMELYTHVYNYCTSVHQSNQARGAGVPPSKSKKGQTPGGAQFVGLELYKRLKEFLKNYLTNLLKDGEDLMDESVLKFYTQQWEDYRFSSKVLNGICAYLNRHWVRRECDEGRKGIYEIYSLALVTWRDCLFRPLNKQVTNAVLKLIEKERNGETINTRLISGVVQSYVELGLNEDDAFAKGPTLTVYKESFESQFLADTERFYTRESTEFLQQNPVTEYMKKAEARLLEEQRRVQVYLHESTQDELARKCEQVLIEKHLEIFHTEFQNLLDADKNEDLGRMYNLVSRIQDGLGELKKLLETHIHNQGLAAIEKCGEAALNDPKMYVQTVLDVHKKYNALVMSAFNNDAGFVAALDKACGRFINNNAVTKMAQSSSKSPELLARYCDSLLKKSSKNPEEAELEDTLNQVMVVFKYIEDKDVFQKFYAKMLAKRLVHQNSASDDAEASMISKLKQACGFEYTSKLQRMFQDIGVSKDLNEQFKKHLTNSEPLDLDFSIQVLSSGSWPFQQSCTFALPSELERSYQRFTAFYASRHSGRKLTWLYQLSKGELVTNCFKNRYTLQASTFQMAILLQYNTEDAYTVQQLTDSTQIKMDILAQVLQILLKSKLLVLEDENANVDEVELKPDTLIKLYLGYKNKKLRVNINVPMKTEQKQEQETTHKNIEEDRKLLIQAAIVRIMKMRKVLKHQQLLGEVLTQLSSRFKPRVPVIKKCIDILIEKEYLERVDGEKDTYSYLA
Numbers without * were called inactive. Many of the other results were omitted from the sample, so hits are more common in it than they were.

SMILES | ROC1-CUL1 inh
Cc1ccc(S(=O)(=O)N=C2Cc3ccccc3N2C)cc1 | 27.0*
CC1=NN(c2ccccc2)C(=O)/C1=C/c1ccc(-c2ccc(C)c(C(=O)O)c2)o1 | 2.6
CCCCC(=O)Nc1ccccc1O | 4.4
O=C(CCC(=O)NNC(=O)[C@@H]1CCCC[C@@H]1C(=O)O)NCc1ccccc1 | -7.0
COc1ccccc1-c1cn2c(C(=O)N[C@H](CO)CCSC)csc2n1 | -7.8
CCOc1ccc(N2C(=O)C(Cc3ccccc3OCc3cccc(F)c3)=NC2=S)cc1 | 5.2
CCCCN(C)C(=O)c1nc2ccccn2c1CN(C)Cc1nccn1C | -5.3
O=C1NC23c4ccccc4CC2(C1=O)c1ccccc1N3c1ccccc1 (stereo not given) | -6.4
O=C1NN(c2ccc(I)cc2)C(=O)/C1=C\c1ccc(O)c(O)c1 | 106.3*
Oc1ccc(NCc2ccccc2OCc2ccc(Cl)cc2)cc1 | 6.7
C=CCN1C(=O)/C(=C/c2c(OCc3ccccc3C#N)ccc3ccccc23)C(=O)NC1=S | 13.6
O=C(O)c1cccc(N2C(=O)/C(=C/c3ccc(Cl)cc3)SC2=S)c1 | 31.4*
O=C1NC(=S)N=C1Cc1ccc(OCc2cccc(C(=O)O)c2)cc1 | 25.7*
Fc1ccc(Oc2ncccc2CNc2ncccn2)c(F)c1 | -7.3
Cc1ccc(CNC(=O)c2cc(Cn3ccnc3C(C)C)[nH]n2)o1 | -12.6
Cc1cc(C)nc(NS(=O)(=O)c2ccc(NC(=O)Nc3ccc(Cl)cc3)cc2)n1 | 25.4*
OC1Cc2cc(Cl)ccc2Sc2ccccc21 (stereo not given) | -6.5
CC(=O)c1ccc(N=C2NC(=O)CC(c3ccccc3)S2)cc1 (stereo not given) | 7.1
CCc1ccc(N2NC(=O)/C(=C/c3cccc(Br)c3)C2=O)cc1 | 39.9*
CCN1C(=O)N=C(Cc2cn(C(C)C)c3ccccc23)C1=O | -0.6
O=C(/C=C/c1ccccc1)Nc1ccc(C(=O)OC[C@@H]2CCCN3CCCC[C@H]23)cc1 | -15.6
COc1ccc(Br)cc1CNc1ccc2[nH]c(=O)[nH]c2c1 | 0.7
O=C1OC2(CCCC2)OC(=O)C1=Cc1ccc(Nc2ccc(F)cc2)o1 | 6.8
CCOc1ccc(S(=O)(=O)N2CCOCC2)cc1 | -6.9
COc1ccc(NC2(c3nnnn3-c3ccc(OC)cc3)CCCCC2C)cc1 (stereo not given) | -1.9
SMILES | ROC1-CUL1 inh
COc1cc(CC2=NC(=O)N(CC(=O)Nc3cccc(C)c3)C2=O)cc(Cl)c1O | 3.8
Cc1oc(-c2ccc(NC(=O)Cc3ccccc3)cc2)nc1CNC(=O)CCC(C)C | -1.3
O=c1/c(=C\c2ccco2)sc2n1C(c1cccs1)C1=C(N=2)c2ccccc2CC1 (stereo not given) | 28.1*
COc1cccc(/C=C2\C(=O)Nc3ccc(Br)cc32)c1 | 6.5
N#C/C(=C\c1ccc(Cl)s1)C(N)=O | 2.9
CC1=Nc2nc(NCc3ccccc3Cl)nn2C(=O)C1Cc1ccccc1 (stereo not given) | 0.9
O=C1C=Cc2ccc(N3CCOCC3)c3cccc1c23 | -5.8
CCOC(=O)C1=C(C)N=c2s/c(=C/c3cn[nH]c3-c3ccccc3)c(=O)n2C1c1ccc(O)cc1 (stereo not given) | 8.2
O=C1NC(NCc2ccccc2Cl)(C(F)(F)F)C(=O)N1c1ccc(OC(F)(F)F)cc1 (stereo not given) | -3.4
N=C(N)SCC(=O)NCCc1c[nH]c2ccccc12 | 3.9
C=CCOC(=O)c1cc(-c2ccc(/C=C3/C(=O)NN(c4ccc(F)c(Cl)c4)C3=O)o2)ccc1Cl | 1.3
COc1ccc(C2C3=C(N=c4s/c(=C/c5c[nH]c6ccccc56)c(=O)n42)c2ccccc2CC3)cc1OC (stereo not given) | -3.0
CCOC(=O)C1CCN(S(=O)(=O)c2ccc(OCC)cc2)CC1 | 5.7
O=C(Oc1cccc2ccccc12)c1ccc(C(F)(F)F)cc1 | -2.1
COc1c(I)cc(I)cc1/C=C1\C(=O)NN(c2cccc(Cl)c2)C1=O | 48.4*
COc1ccc(C2C3=C(N=c4s/c(=C/c5ccc(C(=O)O)cc5)c(=O)n42)c2ccccc2CC3)cc1 (stereo not given) | 75.7*
COc1ccc(C(=O)Nc2ccc3nc(SCC(=O)N4CCOCC4)sc3c2)cc1 | 5.4
O=C1NN(c2ccc(F)c(Cl)c2)C(=O)/C1=C\c1ccc(F)cc1 | 76.9*
O=C(CSc1cccc2cccnc12)Nc1cc(C(F)(F)F)ccc1Cl | 8.8
COc1cc(OC)c(C(=O)NCC(C)C)cc1OC | 8.5
CN1CCN(c2cc3c(nn2)N2CCN3c3ccccc32)CC1 | -3.3
COc1ccc(CNC(C)c2cnn(-c3ccccc3)c2C)cc1O (stereo not given) | 1.5
CCc1ccc(-c2[nH]c3c(c2-c2sc(C)c(C(=O)OC)c2O)c(=O)[nH]c(=O)n3C)cc1 | 7.0
Cc1ccc(N=C2S/C(=C\c3ccc(OCC(=O)O)cc3)C(=O)N2c2ccc(C)c(C)c2)cc1C | 88.5*
CCOc1ccc(/C=c2/sc3n(c2=O)C(c2cc(OC)ccc2OC)C2=C(N=3)c3ccccc3CC2)cc1 (stereo not given) | 6.6
SMILES | ROC1-CUL1 inh
Cc1oc(-c2ccc(NC(=O)Cc3ccccc3)cc2)nc1CNC(=O)c1ccccc1Cl | -6.7
CN(C)c1ccc(-n2cccc2/C=C2\C(=O)NC(=S)N(c3ccc(Br)cc3)C2=O)cc1 | 6.9
CCC1(COC(=O)Nc2ccc(Cl)cc2)COC1 | 7.4
O=C(NCCCn1cccn1)c1cn(Cc2ccc(Cl)cc2)nn1 | 4.9
Cc1cccc(C)c1NC(=O)C1CCN(Cc2ccccc2)CC1 | 10.5
COc1cc(/C=C2\C(=O)N(c3ccccc3Cl)N=C2C)cc(I)c1O | 77.7*
CC(C)CCN(C)c1ccc(/C=C2/C(=O)NN(c3ccc(Br)cc3)C2=O)cc1 | -0.2
CCCC1=NN2C(=N)/C(=C/c3ccc(-c4cccc(C(=O)O)c4)o3)C(=O)N=C2S1 | 10.7
CC(C)(C)OC(=O)NC(C#N)c1ccccc1 (stereo not given) | 11.0
NN1C=Nc2ccc(Cl)cc2C1(O)c1ccccc1 (stereo not given) | 3.6
CN(C)c1nc(Nc2ccc(OC(F)(F)F)cc2)nc(OCC(F)(F)F)n1 | -2.6
CCCN1C(=O)/C(=C\c2ccc(-c3cc(C(=O)O)ccc3C)o2)C(=O)N(c2ccccc2)C1=S | 45.1*
CCOC(=O)c1c(NC(=O)c2ccc([N+](=O)[O-])cc2[N+](=O)[O-])sc2c1CCC2 | 1.7
COC(=O)c1csc([N+](=O)[O-])c1SC(C)=O | 76.9*
CCCCN1CC(C(=O)Nc2ccc(C)cc2)CC1=O (stereo not given) | 3.3
O=C(c1coc(COc2cccc3cnccc23)n1)N1CCCC1 | 0.7
COc1cc(/C=C2\C(=O)NN(c3ccccc3)C2=O)cc(OC)c1OC | -2.1
COc1cccc(C2C3=C(N=c4s/c(=C/c5ccc(O)c(OC)c5)c(=O)n42)c2ccccc2CC3)c1 (stereo not given) | -4.0
CC1=NN(c2ccc(C)cc2C)C(=O)C1=Nc1ccc(N(C)C)cc1 | -4.3
O=C(Nc1nc2ccccc2s1)C(C(F)(F)F)C(F)(F)F | 74.2*
O=C1Nc2ccc(Br)cc2/C1=C/c1cc(O)c(O)c(Br)c1 | 65.7*
C=CCn1c(C(O)CC)nc2ccccc21 (stereo not given) | 8.2
COc1cc(/C=C2\SC(=S)N(/N=C/c3cc(OC)c(O)cc3Cl)C2=O)c(Cl)cc1O | 45.5*
CC(=O)c1cc2c(cc1NS(=O)(=O)c1ccc3ccccc3c1)OCO2 | -2.0
CCc1c(C)sc(NC(=O)CSc2nc(-c3ccco3)cc(C(F)(F)F)n2)c1C#N | 3.3
COc1cnc2c(=O)n(C)c(=O)n(C)c2n1 | 2.0
COc1ccc(/C=C2/C(=O)NN(c3cccc(C)c3)C2=O)cc1 | 4.7
CCOC(=O)c1c(NC(=O)CSc2nnc3sc4ccccc4n23)sc(C)c1-c1ccc(Cl)cc1 | 9.6
